# Measured values published in the supplement of paper PMC12632987.
# B1: usp_38_diff_out_17_125_220 (protein)
# chain: SDEELKKKAEELLKKAEELLKQAEKALEEGAPFEEIEKLLDEAADALGELAKTLRELREKSKDPAQAAKFIKEATEKANELIDRYTELATRAFLRQAEAA
# B2: usp_38_diff_out_17_125_221 (protein)
# chain: TDEELKKEIEEALKKAEELLKKAKKLLEEGAPFEEIRAELDKAADALGKLAVLLRELREKSEDKAQAAKFIKEATERANKLIDEYTKLATEAFLREAEAA
# B3: usp_38_diff_out_17_130_223 (protein)
# chain: SEDEIEALKEYLEAEKKNIKSVAEEAEKDFERAKKHPVTLDRALHALDGVIKYYEETIEEAKKILKEYPEVKEAAEELIKTAEEAKKKAEKLKKELEKLK
# B4: usp_38_diff_out_17_130_224 (protein)
# chain: SAEEVEALKEYLEAEKKNVESVKEDAKKDFERAKKNPVTLDRVEHALEGNIKYMEETIKEAEKLKKEYPEVKEAADKLIKAAKKAKEEFEKYLKEVKALK
# B5: usp_38_diff_out_17_130_225 (protein)
# chain: SADEVEALKEYLEAEKANIEAVAADAERDLARAKRLPVTLPRVRHALEGNIKYMEETIKEAEEIKKKYPEVAAAADALIKAARDAKAKFEAMLAEVDALE
# B6: usp_38_diff_out_17_130_227 (protein)
# chain: SAEEIESLKEYLRAEKENLKSVKEEAKKNLERAKKNPVTLDRVSHGLEGVATYAEDTIKEAKELLKKYPEVAEEAKELIKVAEEARKEAKELLKEVEKLK
# B7: usp_38_diff_out_17_130_228 (protein)
# chain: MEEEIESLKEYLEAEKKNLESVAKQAEEDYERAKKNPVTLDRVIHGLEGVATYAEDTIKEAKELIKEYPEVKEEAEKLIKVAEEAKKKAEALKKKLEALK
# B8: usp_38_diff_out_17_26_230 (protein)
# chain: AAEERRREARELMRELERRTAEALKEIEKLIEEGKLEEAEKKLDELVDEFTELATRLLELAADDDELFEEAVRVIDAAADRIAAAGNLLREAKKKKREEE
# B9: usp_38_diff_out_17_26_231 (protein)
# chain: SAEAARAKAEALLKELVAETDKALKEIDKLIKEGKFEEAEKLLDETVDKVTEKATEIFELAADDEALLDKANKTIGDIFDKLAARYKELQAARKAAKAAA
# B10: usp_38_diff_out_17_26_234 (protein)
# chain: SAEEERRRARELLEELRRRTEEALARIRELIAAGRFAEAQALLDATVTEVTATATEIFELAADDDELLDEVNRAVGEIFDRLAAAGRELREARRAAAAAA
# B11: usp_38_diff_out_17_26_235 (protein)
# chain: SAEEKRKKALELLKELEKETEKELEEIEKLIKEGKFEEAEKKLDELVTKTTEKTTEILELAADDPELVEEVLKSYDKISDKIAEKYKELQEAKKKARAEA
# B12: usp_38_diff_out_17_26_236 (protein)
# chain: SAEERREEARRALEELRADTDAALKEIDALIKAGKFEEAQALLDKLVDDFTKRATEILELAADDPELMDEALRAIGEVADKIAAAGSRLRAARKAAREAA
# B13: usp_38_diff_out_17_26_237 (protein)
# chain: SAEEKRKEAEKLLEELEKYVKETLEKIDKLIEEGKFEEAKKLLDELVTETTKRFTEILELAADDPELMDKALAKYDELSGQIAARYRRLEEARREAEAKA
# B14: usp_38_diff_out_17_26_238 (protein)
# chain: EAEERRKEARKLLEELKEKTEKDLEEIRKLIKEGKFEEAEKLLDETIDYVTEKSTEILELAADDDELFAEALAAIDEIFDKLAAAGKELREAKREAREKE
# B15: usp_38_diff_out_17_26_239 (protein)
# chain: SSEEKRKEAEKLLKEMEEKTEEALKEIDKLIAEGKFAEAQKLLDETIDYVTEKSTEILELASDDDELFEKVMEKIDKISDRLAAAGARLRAARRAARAAA
# B16: usp_38_diff_out_17_26_240 (protein)
# chain: SMEERRKEARKLLEEMEKRVEEDLKKIRELIKEGKFEEAEELLNKTIDYVTETSTKILELAADDDELFDEAMEAIDKISDKLAEAGKELREAKREAREKA
# B17: usp_38_diff_out_17_26_241 (protein)
# chain: SMEERRKEAEELLRRLEEETEKALEEIEKLIEEGKFEEARKLLDEAVDYATETATRILELAADDPELMDRALAVIGRIFDRLAEAYRRLEEARRRAEEEA
# B18: usp_38_diff_out_17_26_242 (protein)
# chain: EAEERRREARERLERLREETERALEEIDRLIAEGKFEEARKLLEETVRKATEEMTEILELAADDPELMEEALRAWDEISDRLAARYRELQAAIAAAKAAA
# B19: usp_38_diff_out_17_26_243 (protein)
# chain: SAEEKRKKARELLKKLKEESEKALEEIKKLIKEGKFEEAEKLLEETVKKVTETTLEILELAADDPELVEEVLEAYDEISDKLAQAYKELQKAKKEAAAKA
# B20: usp_38_diff_out_17_26_244 (protein)
# chain: SAEERNKKARELLEELKREAEKGLEEIRKLIEAGKFEEARKKLDELVTEVTERMLEILELAADNPELMEEALAAYDEISDAIAAAYRELQEARRAAAAAA
# B21: usp_38_diff_out_17_35_245 (protein)
# chain: SLEEKERELLERTRRAAEEALRRARELLEAAKADPSQIDRYLAEARAVLDRFLAEAADILIEAAKLEIDAEVLQEIGDIIDRASDELQAILDELEALKAA
# B22: usp_38_diff_out_17_60_246 (protein)
# chain: SAEAEKIIKELEERLEELEKRLKELEKEFKKAKAAGDKAKLEALAKEAQALLDEIADLLVELAKNSEIIDPETFLELADRASELADRAFALLKEIQKELA
# B23: usp_38_diff_out_17_60_247 (protein)
# chain: SAEAEEIIERLKKRLEELEKRLEELEKRFEEAKKKGDKEELEKLLKEAKELIDEIADLLVELAKNSELIDPETFLELADRASELADRAFKLKQEIEKELA
# B24: usp_38_diff_out_17_60_248 (protein)
# chain: SAEAEAIIARLEARLEELERRLEELERRFEEAERRGDKAELEELLKELDELLGEIADLLVELAKNSELIDPETFLRLADRASELADRAFALRQRVQQALA
# B25: usp_38_diff_out_18_121_249 (protein)
# chain: NPEELLEELRRALEEARRALEELEKLLENREEVSLEELREALRRAADALGRAAALLREARRRIGPEYREEIERAEKELDELVDRYTELGRELFLLEAERE
# B26: usp_38_diff_out_18_121_250 (protein)
# chain: DGEELLRRLREALRRAEEKLRELEELLERAEEVSLEELRAALDAAADALGEAAALLREARRRLGPEYREELEEAERRLDELVDRYTELGTRLFLLEAERQ
# B27: usp_38_diff_out_18_121_251 (protein)
# chain: EAKKVAEEALKAAKEATKLAKELLKAIKEGKWEKAEKLDKELDKKIKEFGRLYQELRDLRSEDPEQTKPLLKEVEKEGDKMIDIYNEAGTALFLAEAERQ
# B28: usp_38_diff_out_18_121_253 (protein)
# chain: EAEKLAEEALKLAEKLKELSEELLKAIKEGDLEKAEKLKKEMEELLKELGRKYLELRDLRAEHPEETKELLKEVEKKANEAIDKYEKAERAYFEFLAEQA
# B29: usp_38_diff_out_18_121_254 (protein)
# chain: KAEELAKKALELAEEIEKLSKELLKAIKEGNKEKAEELRKKLDEKIRELGRLYQELRDLHAENPHETRELLKEVNEKANKAIDEREKAETAYFEFLAEQE
# B30: usp_38_diff_out_18_14_255 (protein)
# chain: SEELEKATISNLNSLKEDVKKDTERVIKLLEKNKDDPERVKRITERANRNLAGVRTYAEEVLKEAEEKGWEEVKKAAEELLKTVDEAKKKIEEKVKEVLA
# B31: usp_38_diff_out_18_14_256 (protein)
# chain: SEELTKAEISNLESLKKSVKEDTERVIRLLEKNKDDPERVKRIYERAQRNLAGVETYAKEVLERAKKEGDEELAKAAEELLKEIEEARKRIEEKVKEVLA
# B32: usp_38_diff_out_18_14_257 (protein)
# chain: SKELTEATISNLKSLKEDVKEDTERVIRLLEKNKDDPERVKRIYERAKRNLAGVEKYAKEVLKEAKENGDEELAKAAEELLKAVEEARERIEEEVKRVLA
# Target: T1, USP38, Q8NB14
# T1 chain: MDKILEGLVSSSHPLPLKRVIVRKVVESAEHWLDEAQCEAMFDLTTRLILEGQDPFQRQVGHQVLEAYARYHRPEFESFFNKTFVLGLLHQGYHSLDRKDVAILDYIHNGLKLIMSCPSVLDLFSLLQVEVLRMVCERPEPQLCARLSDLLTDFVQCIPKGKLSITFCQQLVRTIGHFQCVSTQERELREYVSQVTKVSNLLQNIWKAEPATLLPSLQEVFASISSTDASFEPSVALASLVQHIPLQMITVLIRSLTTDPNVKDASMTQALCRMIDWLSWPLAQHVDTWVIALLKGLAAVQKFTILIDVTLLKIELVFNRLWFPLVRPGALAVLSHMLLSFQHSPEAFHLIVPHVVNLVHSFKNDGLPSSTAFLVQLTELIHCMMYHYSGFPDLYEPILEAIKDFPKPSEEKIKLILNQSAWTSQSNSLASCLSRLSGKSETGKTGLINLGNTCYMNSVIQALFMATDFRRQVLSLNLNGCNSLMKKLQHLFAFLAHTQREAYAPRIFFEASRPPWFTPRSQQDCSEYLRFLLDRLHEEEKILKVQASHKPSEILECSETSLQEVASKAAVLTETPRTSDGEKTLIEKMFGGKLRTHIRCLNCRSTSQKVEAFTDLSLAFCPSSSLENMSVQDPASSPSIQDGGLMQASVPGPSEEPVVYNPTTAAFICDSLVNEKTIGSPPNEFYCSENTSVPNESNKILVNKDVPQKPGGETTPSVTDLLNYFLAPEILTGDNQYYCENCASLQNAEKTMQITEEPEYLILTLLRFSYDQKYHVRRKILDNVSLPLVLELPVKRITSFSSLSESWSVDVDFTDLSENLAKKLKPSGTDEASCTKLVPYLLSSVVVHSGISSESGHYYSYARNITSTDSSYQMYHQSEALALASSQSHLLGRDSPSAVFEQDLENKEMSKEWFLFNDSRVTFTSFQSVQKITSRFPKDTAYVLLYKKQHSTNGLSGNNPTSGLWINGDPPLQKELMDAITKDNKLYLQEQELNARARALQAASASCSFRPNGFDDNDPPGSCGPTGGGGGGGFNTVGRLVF
# Assay: median log2 fold change of GCK-ALFA target abundance (FLAG IP / Myc IP barcode read proportion) (log2 ratio); each designed protein is fused to an ALFA-tag nanobody in HEK293 cells to bring the named protein to FLAG-tagged glucokinase (GCK); Myc marks an untargeted standard; higher = target protein stabilised (more abundant)
# Conditions: target protein: 3xFLAG-MCP-GCK-ALFA reporter; HEK293 landing pad (RPLP)
# Summary of the method: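 Sequencing of reverse-transcribed, amplified circular RNA barcodes from anti-FLAG and anti-Myc immunoprecipitates provided the readout for an ALFA-nanobody-fused binder library recombined into HEK293 landing-pad cells. Those cells were induced with 2 μg mL^−1 doxycycline, transfected with a plasmid expressing a FLAG-tagged target and a Myc-tagged standard, and lysed after 48 h. Target abundance is the per-binder median log2 ratio of FLAG to Myc barcode read proportions. Only barcodes at a proportion of ≥10^−7 in both replicates and binders with ≥3 barcodes per replicate were kept, with a 10^−6 pseudocount added before the two replicates were pooled.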
row,Binder,median log2 fold change
1,B1,0.167
2,B2,-0.359
3,B3,0.232
4,B4,0.401
5,B5,0.15
6,B6,0.32
7,B7,0.184
8,B8,-0.167
9,B9,-0.439
10,B10,-0.0515
11,B11,0.284
12,B12,0.0259
13,B13,0.259
14,B14,-0.0599
15,B15,-0.0256
16,B16,0.0157

row,Binder,median log2 fold change
1,B17,-0.00366
2,B18,0.467
3,B19,-0.0758
4,B20,-0.152
5,B21,0.015
6,B22,-0.51
7,B23,0.108
8,B24,-1.11
9,B25,-0.0715
10,B26,-0.109
11,B27,-0.563
12,B28,-1.1
13,B29,-0.478
14,B30,0.0514
15,B31,0.00955
16,B32,0.0724
